Several values for one entry are separate records, joined by “and”; a condition that tells them apart may be missing. Equal values may be shown once. The campaign covered roughly 5,500 compounds. About 2,000 (36%) were called active. Another 18% or so got no clear call; they are omitted. Cut-off read from the data, not from the text of the source: active = normalized growth mostly below about 0.91 (no sharp cut-off); inconclusive = no clear call, values can overlap the other calls; inactive = mostly above about 0.92. The list shows a part of the results.
Assay: chemical genetic growth profiling, strain panel (AID 1159580);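 note: tested at 20 µM; growth read once vehicle control cultures reached saturation at 30 °C; 1 = growth at the plate median or of vehicle wells; lower values mean less growth of the strain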
Conditions: S. cerevisiae deletion strains, growth OD

Measured: normalized growth

Clc1ccc(CSC(Cn2ccnc2)c2ccc(Cl)cc2Cl)cc1 (stereo not given)
active: locus YAL021C, strain ccr4, hits give low values 0.067 | locus YAL026C, strain drs2, hits give low values 0.0648 | locus YAL030W, strain snc1, hits give low values 0.0596 | locus YBL061C, strain skt5, hits give low values 0.062 | locus YBR009C, strain hhf1, hits give low values 0.0601 | locus YBR021W, strain FUR4, hits give low values 0.0857 | locus YBR023C, strain chs3, hits give low values 0.0649 | locus YBR171W, strain sec66, hits give low values 0.076 | locus YBR229C, strain ROT2, hits give low values 0.0457 | locus YBR231C, strain swc5, hits give low values 0.064 | locus YBR279W, strain paf1, hits give low values 0.064 | locus YCL011C, strain gbp2, hits give low values 0.0611 | locus YCL016C, strain dcc1, hits give low values 0.0681 | locus YCL029C, strain bik1, hits give low values 0.0583 | locus YCL069W, strain vba3, hits give low values 0.0628 | locus YCR088W, strain abp1, hits give low values 0.0629 | locus YDL005C, strain med2, hits give low values 0.0743 | locus YDL035C, strain GPR1, hits give low values 0.0497 | locus YDL040C, strain nat1, hits give low values 0.059 | locus YDL074C, strain BRE1, hits give low values 0.0766 | locus YDL101C, strain DUN1, hits give low values 0.0543 | locus YDL134C, strain PPH21, hits give low values 0.048 | locus YDL185W, strain tfp1, hits give low values 0.0566 | locus YDL192W, strain arf1, hits give low values 0.0601 | locus YDR001C, strain nth1, hits give low values 0.0613 | locus YDR069C, strain doa4, hits give low values 0.0624 | locus YDR101C, strain arx1, hits give low values 0.0606 | locus YDR137W, strain rgp1, hits give low values 0.102 | locus YDR150W, strain NUM1, hits give low values 0.0543 | locus YDR159W, strain sac3, hits give low values 0.0874 | locus YDR162C, strain NBP2, hits give low values 0.0476 | locus YDR195W, strain ref2 0.129 | locus YDR297W, strain sur2, hits give low values 0.0568 | locus YDR318W, strain mcm21, hits give low values 0.0592 | locus YDR334W, strain swr1, hits give low values 0.0638 | locus YDR335W, strain msn5, hits give low values 0.0624 | locus YDR388W, hits give low values 0.0553 | locus YDR392W, strain spt3, hits give low values 0.0838 | locus YDR502C, strain sam2, hits give low values 0.0567 | locus YEL003W, strain gim4, hits give low values 0.054 | locus YEL037C, strain rad23, hits give low values 0.0579 | locus YEL061C, strain CIN8 (second series), hits give low values 0.0613 | locus YEL061C, strain CIN8, hits give low values 0.0475 | locus YER015W, strain faa2, hits give low values 0.0623 | locus YER016W, strain bim1, hits give low values 0.061 | locus YER110C, hits give low values 0.0729 | locus YER111C, strain swi4, hits give low values 0.0739 | locus YER155C, strain BEM2 (second series), hits give low values 0.0999 | locus YER155C, strain BEM2, hits give low values 0.0594 | locus YER167W, strain BCK2, hits give low values 0.0492 | locus YFR010W, strain ubp6, hits give low values 0.0712 | locus YGL078C, strain dbp3, hits give low values 0.0667 | locus YGL086W, strain mad1, hits give low values 0.0535 | locus YGL167C, strain pmr1, hits give low values 0.0756 | locus YGL173C, strain kem1, hits give low values 0.0697 | locus YGL227W, strain vid30, hits give low values 0.065 | locus YGL240W, strain doc1, hits give low values 0.0922 | locus YGL248W, strain PDE1, hits give low values 0.0451 | locus YGL253W, strain hxk2, hits give low values 0.0562 | locus YGR078C, strain PAC10, hits give low values 0.0475 | locus YGR135W, strain pre9, hits give low values 0.0572 | locus YGR229C, strain SMI1, hits give low values 0.0582 | locus YGR252W, strain gcn5, hits give low values 0.112 | locus YHR013C, strain ard1, hits give low values 0.101 | locus YHR027C, strain rpn1, hits give low values 0.0633 | locus YHR030C, strain SLT2, hits give low values 0.0493 and 0.0968 | locus YHR079C, strain IRE1 (second series), hits give low values 0.0556 | locus YHR079C, strain IRE1, hits give low values 0.104 | locus YHR094C, strain hxt1, hits give low values 0.0572 | locus YHR129C, strain ARP1, hits give low values 0.0541 | locus YHR142W, strain chs7, hits give low values 0.0779 | locus YHR200W, strain rpn10, hits give low values 0.0594 | locus YIL066C, strain RNR3, hits give low values 0.047 | locus YIL073C, strain SPO22, hits give low values 0.109 | locus YIL125W, strain kgd1, hits give low values 0.0629 | locus YIR030C, strain dcg1, hits give low values 0.0572 | locus YJL092W, strain hpr5, hits give low values 0.0607 | locus YJL095W, strain BCK1 (second series), hits give low values 0.0571 | locus YJL095W, strain BCK1, hits give low values 0.0582 and 0.0962 | locus YJL115W, strain asf1, hits give low values 0.0715 | locus YJL129C, strain trk1, hits give low values 0.0907 | locus YJL134W, strain LCB3, hits give low values 0.0474 | locus YJL154C, strain vps35, hits give low values 0.0605 | locus YJL164C, strain tpk1, hits give low values 0.0651 | locus YJL166W, strain qcr8, hits give low values 0.0602 | locus YJL168C, strain set2, hits give low values 0.0557 | locus YJL187C, strain SWE1 (second series), hits give low values 0.0452 | locus YJL187C, strain SWE1, hits give low values 0.0595 | locus YJR043C, strain POL32, hits give low values 0.0608 | locus YJR066W, strain TOR1, hits give low values 0.00124

From PubChem BioAssay AID1159580 (chemical genetic matrix, 2015)
